D2 PAM-1: positively modulates the human D2 dopamine receptor allosterically; 340,000 compounds, 0.34% hits; potentiation, % at 10 µM; P14416; HEK293 T-REx D2, calcium flux, EC20 dopamine potentiation;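 active = potentiation over 3 SD above the plate norm, cut at about 30% in these data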; note: 0% is about no effect
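Using a no-wash calcium dye in inducible, force-coupled HEK293 Trex cells expressing D2, we tracked fluorescence each second for 180 s after compound, then for 180 s after EC20 dopamine to detect augmented signalling.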
D2 ag-1: activates the human D2 dopamine receptor | P14416 | DiscoveRx PathHunter D2 beta-arrestin, luminescence, 90 min; 100% = 57 uM dopamine signal | activation, % (concentration not given with the values) | 360,000 compounds, 0.084% hits | AID 624465; in the data active = activation above about 40%; inconclusive = between about 15% and that limit
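Agonist mode: compounds alone added to overnight-plated D2 PathHunter cells for 90 min at 37 C, with 57 uM final dopamine (EC100) defining full response. Beta-arrestin recruitment detected by chemiluminescent reagent, read after 1 h at ambient temperature.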
D2 ag-2: D2 dopamine receptor (human) agonism; P14416; HEK293 T-REx D2 cells, calcium flux agonist mode; activation, % at 2 µM; 340,000 compounds, 0.53% hits; AID 485358;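 active = activation over 3 SD above normal in the single-dose calcium agonist read, cut at about 30% in these data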; note: 0% is about no effect
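Agonism scored from kinetic calcium signal (1 read/sec, 180 s) following compound pin transfer, after a 10 s baseline. Cells: HEK293 Trex line expressing inducible D2 receptor coupled to calcium, dye-loaded after overnight culture at 30 C.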
D2 antag: antagonizes the human D2 dopamine receptor; AID 485344; 340,000 compounds, 2% hits; inhibition, % at 10 µM; HEK293 TREx D2 cells, calcium flux, dopamine EC80; in the data active = inhibition above about 30%; inactive = below that, where a call was filed; note: 0% is about no effect
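Cells plated overnight at 30 C with tetracycline; no-wash calcium dye, 30–90 min RT; 10 s baseline; compound pinned; 180 s read; EC80 dopamine added; another 180 s read.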
D2 PAM-2: potentiates the human D2 dopamine receptor allosterically | DiscoveRx D2 beta-arrestin cells, luminescence, 90 min; 100% = 57 uM dopamine signal | potentiation, % (concentration not given with the values) | 360,000 compounds, 0.23% hits | P14416; in the data active = potentiation above about 50%; inconclusive = mostly about 30% to 49%
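PathHunter D2 cells, attached overnight at 37 deg C, received compound in DMSO plus dopamine at EC20 (50 nM final) for 90 min at 37 deg C. Beta-arrestin recruitment was read as luminescence after 1 h with detection reagent at ambient temperature.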
D3 arrestin ag: D3 receptor agonism confirmed, beta-arrestin readout; shares compounds with D2 ag-2; DiscoveRx D3 beta-arrestin cells, luminescence, 90 min; Potency, µM (doses to about 76.9 µM), without a hit: top-dose activation, usual class: activators; 2,300 compounds, 4% hits;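 note: potency is the fitted concentration of half-maximal effect; 100% = dopamine control response; nearly all actives have a fitted effect of over 70% in size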
Target sequence (P35462 whole entry, looked up): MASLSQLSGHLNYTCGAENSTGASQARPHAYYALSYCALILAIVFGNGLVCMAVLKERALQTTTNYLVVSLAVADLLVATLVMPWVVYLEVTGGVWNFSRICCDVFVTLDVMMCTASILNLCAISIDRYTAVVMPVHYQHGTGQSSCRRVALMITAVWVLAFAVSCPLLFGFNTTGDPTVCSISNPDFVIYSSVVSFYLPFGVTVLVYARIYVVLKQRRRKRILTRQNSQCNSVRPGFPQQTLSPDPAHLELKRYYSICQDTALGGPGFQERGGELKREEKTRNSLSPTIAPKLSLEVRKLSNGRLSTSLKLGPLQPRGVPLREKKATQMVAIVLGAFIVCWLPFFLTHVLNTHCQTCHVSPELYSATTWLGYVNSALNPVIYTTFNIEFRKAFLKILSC
D2 ag-3: D2 receptor agonism, beta-arrestin counterscreen | 2,300 compounds, 5.9% hits | DiscoveRx PathHunter D2 beta-arrestin, luminescence, 90 min; response scale: percent relative to full dopamine signal | Potency, µM (series often up to 76.9 µM), for the others: at the highest dose activation, actives largely listed as activators | shares compounds with D2 ag-2; note: potency is the fitted concentration of half-maximal effect; % of control where 0% means no effect; nearly all actives have a fitted effect of over 70% in size
Starred values were filed as active, the others as inactive; ? = inconclusive; . = not tested or not shown. Rows were chosen to be rich in hits. Some 2.4% of all compounds tested hit in one or more screens of this group. Unless noted, calls come from the whole dose curve; as a rule, active = well fitted activation curve with a large enough effect; inconclusive = small, poorly fitted or top-dose-only effect; inactive = flat fitted curve, though single readings scatter.

SMILES | D2 PAM-1 | D2 ag-1 | D2 ag-2 | D2 antag | D2 PAM-2 | D3 arrestin ag | D2 ag-3
Oc1ccc(Br)cc1C=Nc1ccc2c3c(cccc13)CC2 | 3 | -10 | 8 | 15 | -28 | -2% | -12%
Cc1ccc(C(C)C)cc1S(=O)(=O)NCc1ccccn1 | 1 | -2 | . | . | 6 | -3% | 0%
O=C(CCC(=O)c1ccccc1)NCCc1c[nH]c2ccccc12 | -20 | 4 | 66* | 5 | -13 | 14% | 5%
CN(C)CCOCCOc1ccccc1-c1ccccc1 | 29 | 1 | 1 | -16 | -21 | . | .
CCCC(C)NC(=O)c1cc(S(=O)(=O)N2CCCCCC2)ccc1OC (configuration not stated) | 4 | -2 | 1 | -12 | 0 | -5% | 0%
CCOc1ccc(-n2c(=O)c3c4c(sc3n(CC(=O)NC(C)CC)c2=O)CCCC4)cc1 (configuration not stated) | -6 | . | 1 | . | . | . | .
CCOC(=O)C1CCN(C(=O)COC(=O)c2ccc([N+](=O)[O-])o2)CC1 | -6 | ? | 0 | 7 | 1 | . | .
O=C(NCC1CCCO1)c1cccc(Br)c1 (configuration not stated) | -4 | 0 | 0 | -13 | 2 | . | .
CC1=C/C(=C\C=C(C#N)C#N)N(C)c2ccccc21 | -12 | -3 | 32* | -21 | -4 | -26% | -8%
CCn1c(=O)cc(OCC(=O)Nc2cc(OC)c(OC)c(OC)c2)c2ccccc21 | 14 | . | 1 | . | . | . | .
Cc1ccc(-n2ncc(C(=O)N3CCC(c4ccccc4)C3)c2C2CCN(C(=O)OC(C)(C)C)CC2)cc1 (configuration not stated) | -8 | . | 0 | . | . | . | .
COc1ccc(C(C)=O)cc1CSc1nc(Nc2ccc(F)c(F)c2)c2ccccc2n1 | 19 | . | 0 | . | . | . | .
CCC(C)Sc1oc(-c2ccco2)nc1S(=O)(=O)c1ccc(Cl)cc1 (configuration not stated) | 8 | . | 3 | . | . | . | .
NC[C@@H]1O[C@H](C23CC4CC(CC(C4)C2)C3)Cc2c1ccc(O)c2O | -25 | 50* | 85* | 66* | ? | 32µM* | 35µM*
Cc1[nH]c2ccccc2c1/C=N/NC(=O)c1cccc(F)c1 | -7 | -9 | -1 | -12 | -6 | . | .
CSc1ccc(CN2CCC2(C)C(=O)Nc2cccc(Oc3ccccc3)c2)cc1 (configuration not stated) | . | -4 | . | . | -5 | . | .
O=C(CSc1ncccn1)Nc1cccc2ccccc12 | 12 | -1 | 0 | 19 | 2 | -2% | -3%
CCCCOC(=O)c1ccc(NC(=O)CSc2nc3c(c(=O)[nH]2)CCC3)cc1 | 5 | . | 0 | . | . | . | .
COc1ccc(-c2nc(C)c(CCNC(=O)c3cc(OC)c(OC)c(OC)c3)s2)cc1OC | -4 | . | 1 | . | . | . | .
COc1ccc(NC(=O)NCCN2CCN(c3cc(OC)ccc3OC)CC2)cc1 | -8 | -3 | 0 | -8 | -3 | . | .
COc1ccccc1N1CCN(CC(O)COc2ccc(S(=O)(=O)N3CCOCC3)cc2)CC1 (configuration not stated) | -17 | ? | 71* | 92* | -19 | -6% | ?
Cc1ccc(NC(=S)N2CCCC(c3nc4ccccc4[nH]3)C2)cc1 (configuration not stated) | . | 2 | . | . | -11 | . | .
Cc1cc(C)c(OCCCCN2CCC(C)CC2)c(Br)c1 | -19 | -2 | 0 | 20 | -15 | . | .
COCCn1c(CN2CCN(c3cccc(Cl)c3)CC2)nc2c1c(=O)n(C)c(=O)n2C | -6 | 0 | 1 | 3 | -8 | . | .
COc1ccccc1NC(=O)CN1CCN(C(=O)c2ccco2)CC1 | . | 7 | . | . | -21 | ? | 13%
O=C(NNC1CCN(Cc2ccccc2)CC1)c1ccccc1 | . | -2 | . | . | -28 | . | .
COC(=O)C1CCN(C(=O)CSc2nc3ccc(OC)cc3[nH]2)CC1 | 11 | -1 | 2 | 2 | -19 | . | .

Screening data (PubChem)
